Assay results reported in PubChem BioAssay (NCATS).
Active and inactive are the calls of the source. How the calls were made is not given here.

Tested on: HIV-1 nucleocapsid protein NCp7 (binding to TG oligonucleotide)
Test: HIV Nucleocapsid (AID 346);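 further: potency is for inhibitors that block NC binding and lower polarization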
Details: HIV-1 NC / fluorescein-TGTGTGTG probe, fluorescence polarization
Outline: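 10 nM TG4xF probe with 100 nM nucleocapsid protein in high-salt Hepes pH 7.5 (250mM NaCl) containing 1uM ZnCl2 and reducing agents. Compound inhibition of binding was read as fluorescein polarization after 1 hr at room temperature.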
Potency means the concentration at half of the fitted maximal effect.

| Compound | Potency |
| --- | --- |
| COc1ccccc1CNc1ccnc(-c2cccc(C#N)c2)n1 | > 20 µM (inactive) |
| CS(=O)(=O)N1CCC2(CC1)CN(c1ccccn1)C2 | > 20 µM (inactive) |
| O=C(c1ccncc1)N1CCC2(CC1)CN(Cc1cc(C(F)(F)F)cc(C(F)(F)F)c1)C2 | > 20 µM (inactive) |
| COc1ccc(-c2nc3cnc(N4CCN(C)CC4)nc3n(-c3ccc(OC)cc3)c2=O)cc1 | > 20 µM (inactive) |
| CN1CCN(c2nc(-c3ccc(N(C)C)cc3)nc3ccccc23)CC1 | > 20 µM (inactive) |
| O=C(Nc1cccc(F)c1)N1CCC2(CC1)CCN(C(=O)c1cnccn1)CC2 | > 20 µM (inactive) |
| COC(=O)N1CCC2(CC1)CN(C(=O)Nc1ccc(OC)cc1)C2 | > 20 µM (inactive) |
| O=C(c1cnccn1)N1CCC2(CCCN(c3ncccn3)C2)CC1 | > 20 µM (inactive) |
| Cn1cc(-c2nc3cnc(N4CCNCC4)nc3n(C3CC3)c2=O)c2ccccc21 | > 20 µM (inactive) |
| CC(C)NC(=O)N1CCCC2(CCN(C(=O)c3cccc(F)c3)CC2)C1 | > 20 µM (inactive) |
| O=C(c1cccc(F)c1)N1CCC2(CCCN(c3ccccc3)C2)CC1 | > 20 µM (inactive) |
| N#Cc1cccc(-c2nc(NCc3ccccc3)c3ccccc3n2)c1 | > 20 µM (inactive) |
| COc1ccc(Oc2ncc3nc(-c4cc(F)cc(F)c4)c(=O)n(C)c3n2)cc1 | > 20 µM (inactive) |
| O=C(c1cccc(F)c1)N1CCC[C@@]2(CCN(Cc3ccncc3)C2)C1 | > 20 µM (inactive) |
| Cc1cnc(CNc2ncnc3ccc(-c4cccc(NS(C)(=O)=O)c4)cc23)cn1 | > 20 µM (inactive) |
| Cc1ccccc1-c1cc(Nc2ccc(F)cc2)ncn1 | > 20 µM (inactive) |
| CN(C)c1ncc2nc(-c3cc(F)cc(F)c3)c(=O)n(C3CC3)c2n1 | > 20 µM (inactive) |
| Cc1noc(C)c1C(=O)N1CCC2(CCN(Cc3cc(C(F)(F)F)cc(C(F)(F)F)c3)CC2)CC1 | > 4 µM (inactive) |
| CCNc1ncc2nc(-c3ccc(OC)cc3)c(=O)n(Cc3ccc(F)cc3)c2n1 | > 20 µM (inactive) |
| COCC(=O)N1CCC[C@@]2(CCN(C(=O)Nc3ccccc3)C2)C1 | > 20 µM (inactive) |

| Compound | Potency |
| --- | --- |
| N#Cc1ccc(CN2CCCC3(CCN(C(=O)c4cccc(F)c4)CC3)C2)cc1 | > 20 µM (inactive) |
| COCCn1c(=O)c(-c2ccc(F)cc2)nc2cnc(Oc3ccccc3)nc21 | > 20 µM (inactive) |
| CN(C)c1ccc(-c2nc(N(C)C)c3ccccc3n2)cc1 | > 20 µM (inactive) |
| COc1ccccc1CN1CC2(CCN(C(=O)c3cc(C(F)(F)F)cc(C(F)(F)F)c3)CC2)C1 | > 20 µM (inactive) |
| Cn1cc(-c2nc3cnc(N4CCNCC4)nc3n(CCC#N)c2=O)c2ccccc21 | > 20 µM (inactive) |
| CCNc1ncc2nc(-c3ccc(Cl)cc3)c(=O)n(CCC#N)c2n1 | > 20 µM (inactive) |
| CCNc1ncc2nc(-c3ccc(F)cc3)c(=O)n(CCOC)c2n1 | > 4 µM (inactive) |
| Cc1cccc(CNc2ccnc(-c3ccoc3)n2)c1 | > 20 µM (inactive) |
| COc1ccccc1-c1cc(N(C)Cc2ccco2)ncn1 | > 20 µM (inactive) |
| N#CCCn1c(=O)c(-c2cc(F)cc(F)c2)nc2cnc(Oc3cccc(Cl)c3)nc21 | > 20 µM (inactive) |
| COc1ccc(CNc2ncncc2-c2ccccc2OC)c(OC)c1 | > 20 µM (inactive) |
| Cn1cccc1C(=O)N1CCC2(CCCN(c3cccc(-c4ccccc4)c3)C2)CC1 | > 20 µM (inactive) |
| COc1ccc(-n2c(=O)c(C)nc3cnc(Oc4ccccc4)nc32)cc1 | > 20 µM (inactive) |
| c1ccc(C(c2ccccc2)N2CC3(CCNCC3)C2)cc1 | > 20 µM (inactive) |
| CN(C)C(=O)c1ccc(-c2ccc3ncnc(N(C)Cc4ccco4)c3c2)cc1 | > 20 µM (inactive) |
| Cc1cnc(CNc2ccnc(-c3ccccc3C(F)(F)F)n2)cn1 | > 20 µM (inactive) |
| c1cn(-c2cc(-c3ccc4c(c3)OCO4)ncn2)cn1 | > 20 µM (inactive) |
| CN(C)c1ncc2nc(-c3ccc(F)cc3)c(=O)n(CCC#N)c2n1 | > 4 µM (inactive) |
| CC(=O)N1CCC2(CCN(Cc3ccc(C#N)cc3)CC2)CC1 | > 20 µM (inactive) |
| CS(=O)(=O)Nc1cccc(-c2nc(Nc3ccc(F)cc3)c3ccccc3n2)c1 | > 20 µM (inactive) |
